# Test results from PubChem BioAssay AID595 (National Center for Advancing Translational Sciences (NCATS), 2007).
# The campaign covered roughly 71,000 compounds. About 310 (0.44%) were called active. Entries that show only a call come without a potency. Not shown: some 5% with an inconclusive outcome. Calls come from the whole dose curve; as a rule, active = well fitted curve in either direction with a large enough effect; inconclusive = small, poorly fitted or top-dose-only effect, or another doubt; inactive = flat fitted curve, though single readings scatter. Only a selection was taken, and actives are over-represented in it overall.
# System: Hsp90 C-terminal peptide / TPR2A (Hop) interaction, human
# Test: qHTS Assay for Disrupters of an Hsp90 Co-Chaperone Interaction
# Settings: AlphaScreen TPR2A-His6 binding biotin-Hsp90 C-terminal peptide; series mostly up to 57 µM
# Source text: NIH Chemical Genomics Center [NCGC]
# NIH Molecular Libraries Screening Centers Network [MLSCN]
# Hsp90 (heat shock protein 90) is the essential molecular chaperone and it accounts for 1-2% of all cytosolic proteins and is critical for the activity of diverse cellular proteins that are involved in a variety of cellular processes, including development, cell cycle, and steroid hormone signaling. Its client proteins include signaling kinases such as IGF1R, Akt, v-Src, Raf-1; regulators of cell survival such as Bcr-Abl; and transcription factors such as mutated p53, estrogen and progesterone receptors. Hsp90 has emerged as an important target for cancer treatment due to its essential role in maintaining transformation and regulating the function of oncogenic signaling proteins.
# The in vivo function of Hsp90 is regulated by the binding and hydrolysis of ATP at its N-terminal. Geldanamycin binds to ATP site and inhibit Hsp90 function. Geldanamycin and its analogues are under clinical trials in cancer patients.
# This domain contains the binding site for tetratricopeptide repeat (TPR) domains on HOP (Hsp Organizing Protein). TPR is a structural motif used by a significant number of cochaperones by which the in vivo function of Hsp90 is regulated. TPR2A on HOP binds specifically to MEEVD motif of the C-terminal of Hsp90.
# A homogeneous AlphaScreen is developed to assess the interaction between TPR2A and MEEVD motif of the C-terminal of Hsp90 by using the isolated TPR2A domain and a synthesized 20mer Hsp90 C terminal peptide. AlphaScreen is two bead-based proximity-dependent chemical energy transfer luminescent assay platform. TPR2A-His-6 and biotinylated Hsp90 C terminal peptide will bring streptavidin donor beads and nickel chelate acceptor beads to a proximity range (less than 200 nm), and subsequently lead a chemical luminescent reaction upon exciting donor beads with 680 nm laser. Inhibition of TPR2A and MEEVD motif interaction by small molecules could attenuate or abolish this chemical luminescent reaction.
# Counter screening: Biotinylated-His-6 (PerkinElmer) can be utilized as a counter screen, as it serves as a linker to bring streptavidin beads and nickel chelate beads together. The counter screen can exclude alpha screen platform false positives due to small molecules being metal chelators, biotin analogues and imidazole analogues, or due to interfering with oxygen release from donor beads. Such an assay should be utilized to qualify any activity observed in this screen.
# NCGC Assay Protocol Summary:
# The assay was performed on 1536-well white plate (untreated solid bottom). Liquids were dispensed by 1536-well plate washer (Kalypsys, San Diego, CA). Plates were read on EnVision (PerkinElmer, Boston, MA).TPR2A-His6 was produced using a bacteria expression system and purified using a well developed method (Ghosh et al., 2000). Hsp90 C terminal 20-mer peptide with or without an N-terminal biotin group are synthesized using automated solid phase synthesis by the Yale Keck facility. The composition of assay buffer was (in mM) 25 HEPES, 100 KCl, 2 MgCl2 and 2 DTT; 0.1% BSA and 0.01% Tween-20. TPR2A-His6 binding to biotin-Hsp90 will bring streptavidin donor beads and nickel chelate acceptor beads (PerkinElmer) together and can be measured by Alpha reading by EnVision (PerkinElmer). Free Hsp90 blocks biotin-Hsp90 binding to TPR2 and serves as a positive control in the current asssay.
# The assay was performed at room temperature. All compounds were screened as titrations from […] to 46 uM final concentration. The assay was performed in 1536-well format plates (untreated white solid bottom, Corning Inc.) as follows:
# Sequence,Parameter,Value,Description
# 1,Reagent,3 uL TPR2A-His6,Final concentration was 5nM
# 2,Compound,23 nL,Final titration was from 0.7 nM to 46 uM
# 3,Time,15 minutes,Room temperature
# 4,Reagent,1 uL biotin-Hsp90,With and without free Hsp90. Final concentration was 10 nM for biotin-Hsp90 and 10uM for free Hsp90.
# 5,Time,1 hour,Room temperature
# […]
# Potency is the fitted concentration of half-maximal effect.
SMILES,"activity change, negative = inhibition",Potency
c1ccc(CNc2ncncc2-c2cccnc2)cc1,inactive,
c1ccc2sc(SCCSc3nc4ccccc4s3)nc2c1,2.87% [at 11 µM] (inactive),
Nc1nc2c(ncn2[C@H]2CC[C@@H](CO)O2)c(=O)n1C(=O)c1ccccc1,-4.52% [at 11 µM] (inactive),
CC(C)NC(=O)N1CC[C@@]2(CCCN(C(=O)c3ccco3)C2)C1,inactive,
COCCn1c(=O)c(-c2cccs2)nc2cncnc21,inactive,
COc1ccccc1CNc1nc(-c2c(C)noc2C)nc2ccccc12,inactive,
O=c1cc(-c2ccc(O)c(O)c2)oc2cccc(O)c12,inactive,
Cc1cnc(CNc2nc(-c3cccnc3)nc3ccccc23)cn1,inactive,
O=c1c(-c2cccs2)nc2cnc(Oc3ccccc3)nc2n1-c1ccccc1,inactive,
CC1=C(C(=O)Nc2ccccc2)C(c2cccs2)C(C#N)=C(SCC#N)N1 (stereo unspecified),inactive,
Oc1ccc(O)c2c(O)cccc12,inactive,
COc1ccc2[nH]cc(CCNc3ncnc4ccc(-c5ccccc5CN(C)C)cc34)c2c1,inactive,
Cc1cc(=O)[nH]c(SCC(=O)N2c3ccccc3CC2C)n1 (stereo unspecified),inactive,
Cc1ccc2[nH]c(=O)c(-c3nc4c(C)cccn4c3NCc3ccco3)cc2c1,inactive,
CCOC(=O)c1[nH]cnc1C(=O)NC1CCCCC1,inactive,
CC1=C(C(=O)Nc2ccc(Cl)cc2)C(c2ccco2)NC(=O)N1 (stereo unspecified),inactive,
CCCOC(=O)Nc1ccccc1C(N)=O,inactive,
CCN(CC)S(=O)(=O)N1CCC(C(=O)NC(C)CCc2ccccc2)CC1 (stereo unspecified),inactive,
O=C(Nc1c[nH]c(=O)[nH]c1=O)Oc1ccccc1,1.58% [at 11 µM] (inactive),
COc1cccc(N(CC(=O)Nc2cccc(F)c2)S(C)(=O)=O)c1,inactive,
CC[C@@H]1Cc2cc(O)ccc2C2=C1c1ccc(O)cc1C[C@H]2CC,inactive,
CCCn1nnc2sc3c(c2c1=O)CCC(C)C3 (stereo unspecified),inactive,
N#C/C(=C\c1ccc(O)c(O)c1)C(=O)NCc1ccccc1,inactive,

SMILES,"activity change, negative = inhibition",Potency
N#CCCn1c(=O)c(-c2cc(F)cc(F)c2)nc2cnc(Oc3ccccc3)nc21,inactive,
CN1C(=O)C[C@H](c2ccccc2)C1=O,inactive,
Cc1c(NC(=O)c2cccnc2)c(=O)n(-c2ccccc2)n1C,inactive,
CCOC(=O)N1CCN(C(=O)c2cc3c(ccc4ccccc43)oc2=O)CC1,inactive,
CC(=O)Nc1ccc(S(=O)(=O)N2CCC(N(C)CCC(C)C)CC2)cc1,inactive,
O=C(NCCc1ccco1)c1nn(Cc2ccccc2)c(=O)c2ccccc12,inactive,
COC(=O)c1ccccc1NC(=O)c1cncc(Br)c1,inactive,
O=C(Nc1ccc(NC(=O)c2cccs2)cn1)c1ccco1,inactive,
Cn1cccc1C(=O)N1CCC[C@@]2(CCN(Cc3nccs3)C2)C1,inactive,
COc1ccccc1-c1nc(NCc2cccs2)c2ccccc2n1,inactive,
O=C(Nc1c2c(nn1-c1ccc(F)cc1)CS(=O)C2)C12CC3CC(CC(C3)C1)C2 (stereo unspecified),inactive,
CC(C)(O/N=C(\C(=O)N[C@@H]1C(=O)N2C(C(=O)[O-])=C(C[n+]3ccccc3)CS[C@@H]12)c1csc(N)n1)C(=O)O,inactive,
CC1=C(C(=O)OCc2ccccc2)C(c2ccc(C(F)(F)F)cc2)NC(=O)N1CCCCCC(=O)O (stereo unspecified),inactive,
CCOc1c(OC)cc(C2C(C#N)=C(N)Oc3n[nH]c(-c4ccncc4)c32)cc1OC (stereo unspecified),inactive,
N#Cc1ccccc1-c1ccc2ncnc(NCc3cccnc3)c2c1,inactive,
CCCCCCCCCCCC(=O)O,inactive,
O=C(O)c1ccc(COCC(F)(F)F)cc1,inactive,
O=C1c2ccccc2C(=O)C1c1ccccc1,inactive,
C=CCNC(=O)CCCOc1cccc(C)c1,-6.77% [at 11 µM] (inactive),
COC(=O)N1CCC[C@@]2(CCN(C(=O)NC(C)C)C2)C1,inactive,
COc1cccc(-n2c(SCC(=O)NC3CCCCC3)nc3n[nH]c(C)c3c2=N)c1,inactive,
COc1ncc2nc(-c3ccc(Cl)cc3)c(=O)n(-c3ccccc3)c2n1,inactive,
CCOC(=O)N1CCN(Cc2nc3c(c(=O)n(C)c(=O)n3C)n2Cc2ccccc2)CC1,inactive,

SMILES,"activity change, negative = inhibition",Potency
Cc1ccnc(NC(=O)c2ccc(NC(=O)c3ccco3)cc2)c1,inactive,
S=c1c2[nH]cnc2ncn1CCSc1ncnc2nc[nH]c12,-3.58% [at 11 µM] (inactive),
Cc1cnc(CNc2ncncc2-c2ccccc2Cl)cn1,inactive,
Cc1cc(Cl)ccc1OCC(=O)Oc1c(Cl)c(Cl)c(Cl)c(Cl)c1Cl,0.356% [at 11 µM] (inactive),
OC(CCl)CCl,inactive,
O=C(c1ccco1)N1CCC2(CC1)CN(c1ncccn1)C2,inactive,
N=C(CC(=O)Nc1ccccn1)c1ccccc1,-0.76% [at 11 µM] (inactive),
CS(=O)(=O)N1CCC2(CC1)CN(Cc1cc(C(F)(F)F)cc(C(F)(F)F)c1)C2,inactive,
CCCn1c(-c2ccc(F)cc2)nc2c(NCC3CCCN3CC)nc(C)nc21 (stereo unspecified),inactive,
CS(=O)(=O)N1CCC2(CC1)CN(Cc1ccccc1)C2,inactive,
O=C(c1ccco1)N1CCC2(CC1)CCN(c1ncccn1)CC2,inactive,
O=C(c1cccnc1NCc1ccccc1)N1CCOCC1,inactive,
COC(=O)C(CC(=O)Nc1cc(C)ccc1C)Nc1ccccc1OC (stereo unspecified),inactive,
Cc1n[nH]c(C)c1S(=O)(=O)N1CCCC(C(=O)NCC2COc3ccccc3O2)C1 (stereo unspecified),inactive,
O=C(O)C1CCN(c2ncnc3ccc(-c4ccccc4C(F)(F)F)cc23)CC1,inactive,
CC(C)[C@@H](CC(=O)N[C@@H]1CCNC[C@H]1C(=O)N[C@H](CC(=O)N[C@@H](CCC(=O)O)CC(=O)O)Cc1ccccc1)NC(=O)C[C@H](CO)NC(=O)[C@@H]1CNCC[C@H]1N,inactive,
CC[C@]1(C)CC(=O)NC1=O,inactive,
COC(=O)[C@H]1[C@H]2C[C@H]3c4[nH]c5ccccc5c4CCN3C[C@@H]2CC[C@@H]1O,inactive,
C=CCn1c(COc2ccccc2F)nnc1SCC(=O)N1CC(=O)Nc2ccccc21,inactive,
CS(=O)(=O)Nc1cccc(-c2cncnc2Nc2ccccc2)c1,inactive,
CCOC(=O)c1c(NC(=O)CSc2nnc(Cc3csc(N)n3)n2C)sc(C)c1C,,25.1 µM (active)
Cc1ccc(/C(=C/CN2CCCC2)c2ccccn2)cc1,inactive,
CCN(Cc1ccncc1)C(=O)[C@@H](CO)c1ccccc1,inactive,

SMILES,"activity change, negative = inhibition",Potency
CCCCN(CCCC)C(=O)CCS(=O)(=O)c1ccc2c(c1)n(C)c(=O)c(=O)n2C,inactive,
CCCCNc1nc(C)nc2c1nc(-c1ccccc1)n2CCCCN(CC)CC,inactive,
CCn1ccnc1C[C@@H]1COc2ccccc2O1,inactive,
Cc1c(O)c(Br)c(C)c(O)c1Br (tested in a mixture with another compound),-3.86% [at 11 µM] (inactive),
COc1ccc(-c2nc3cnc(OC)nc3n(Cc3ccc(F)cc3)c2=O)cc1,inactive,
Oc1cc2c(cc1O)CN(C(=S)NCCc1ccc(Cl)cc1)CCC2,inactive,
CC[C@H](c1ccccc1)c1cc(C(C)(C)C)cc(C(C)(C)C)c1O,5.54% [at 11 µM] (inactive),
O=C(c1cccc2ccccc12)N1CCN(c2ccccc2F)CC1,inactive,
c1ccc(Oc2ccccc2)cc1,inactive,
O=C(Nn1cc(C(=O)N2CCN(c3ccccc3F)CC2)c2ccccc2c1=O)c1cnccn1,,3.98 µM (active)
Cc1ccc(S(=O)(=O)Cn2nnnc2CN2CCN(Cc3ccc4c(c3)OCO4)CC2)cc1,inactive,
Oc1c(C(c2ccccn2)N2CCOCC2)ccc2cccnc12 (stereo unspecified),,2 µM (active)
CCC[C@H]1C(=O)N2C(N(C)C)=Nc3ccc(C)cc3N2C1=O,inactive,
COc1ccc(C(=O)Nc2c(N)nc(SCC(=O)N3CCC(C)CC3)[nH]c2=O)cc1OC,inactive,
CC(NC(=O)c1ccco1)C(=O)Nc1nc(-c2ccccn2)cs1 (stereo unspecified),,10 µM (active)
Cc1cccc2cc(C#N)c(N3CCCC3)nc12,,31.6 µM [activator] (active)
OC(COc1ccc2ccccc2c1)CN1CCOCC1 (stereo unspecified),inactive,
COC(=O)[C@@H]1[C@H]2C[C@H]3c4[nH]c5cc(OC)ccc5c4CCN3C[C@@H]2C[C@@H](OC(=O)c2cc(OC)c(OC)c(OC)c2)[C@@H]1OC,inactive,
N=c1c2c3c(sc2ncn1N)CCCCC3,inactive,
CCOC(=O)CNC(=O)CSc1nnc(-c2cccc(OC)c2)n1CC,inactive,
CC(=O)/C(C)=N\O,inactive,
COc1ccc2oc(=O)c(C(=O)N3CCN(c4ccccc4F)CC3)cc2c1,inactive,
Clc1ccc(C(c2ccc(Cl)cc2)n2cc[n+](C[C@@H](OCc3ccc(Cl)cc3Cl)c3ccc(Cl)cc3Cl)c2)cc1,inactive,

SMILES,"activity change, negative = inhibition",Potency
COc1ccc(-c2[nH]nc3c2C(c2ccncc2)C(C#N)=C(N)O3)cc1 (stereo unspecified),inactive,
O=C1CCCc2c1[nH]c1ccc(Br)cc21,inactive,
COc1cccc(N2C(=O)C3CCCN3C2c2ccc(F)cc2)c1 (stereo unspecified),inactive,
C#CCCCCCCCCCCCCCCCC(=O)O,inactive,
COc1cccc(Cn2c(=O)c(-c3ccccc3)nc3cnc(OC)nc32)c1,inactive,
CCn1c(=N)c(C(=O)NCCCOC)cc2c(=O)n3cccc(C)c3nc21,inactive,
Fc1cccc(/C=N\N=C/c2cccc(F)c2)c1,inactive,
CCNc1ncc2ncc(=O)n(CCc3ccccc3)c2n1,inactive,
c1cncc(CNc2ccnc(-c3ccc4c(c3)OCO4)n2)c1,inactive,
COc1ccc(CC(=O)Nc2ccc3c(c2)CCC3)cc1S(=O)(=O)N1CCOCC1,inactive,
COc1ccc(OC)c([C@H](O)CNC(=O)CN)c1,inactive,
COC(=O)[C@@H](NC(=O)NCc1cccc(OC)c1)C(C)C,inactive,
Cc1cc(Cl)ccc1N1C(=O)CC(SCCC(=O)O)C1=O (stereo unspecified),inactive,
CCCc1cc(=O)[nH]c(SCC(=O)OCc2ccccc2)n1,inactive,
CCCC[C@@H]1C[C@H]1C(NC(=O)c1ccc(-c2ccccc2)cc1)c1ccc(-c2ccccc2)cc1 (stereo partly specified),inactive,
O=C(O)[C@@H](O)Cc1ccccn1,-2.31% [at 11 µM] (inactive),
CC(C)C[C@@H](CC(=O)N[C@@H](CCC(=O)O)CC(=O)O)NC(=O)[C@@H]1CCCC[C@H]1NC(=O)C[C@@H](NC(=O)C[C@H](Cc1c[nH]c2ccccc12)NC(=O)[C@@H]1CCCC[C@H]1N)C(C)C,,5.01 µM (active)
Nc1ccc2c3c(cccc13)C(=O)NC2=O,inactive,
c1ccc2c(Nc3ccncc3)nc(-c3ccc4c(c3)OCO4)nc2c1,inactive,
